Most compounds without a hit are left out; they make up all but 4% or so of the library.
Anthrax LF inh2: anthrax lethal factor protease inhibition; inhibition, % at 10 µM; P15917; multiplex microsphere protease cleavage assay, LF; 360,000 tested, 0.12% active; note: plate controls were buffer without enzyme for full effect and enzyme alone for no effect
Bead autofluor: counter-screen for toxin protease inhibitors: compound fluorescence; compound autofluorescence counterscreen, microsphere flow cytometry; stronger effect = higher value; 360,000 tested, 3.1% active; fluorescence intensity (test concentration not listed); in the data active = fluorescence intensity above about 16000; inconclusive = no clear call, values can overlap the other calls
MazF activator: activators of E. coli MazEF toxin-antitoxin RNase; FAM/BHQ RNA-DNA oligo cleavage fluorescence, 5 h; activation, % at 20 µM; P0AE70; 350,000 tested, 0.32% active; in the data active = activation above about 50%
Target sequence (P0AE70 whole entry, looked up): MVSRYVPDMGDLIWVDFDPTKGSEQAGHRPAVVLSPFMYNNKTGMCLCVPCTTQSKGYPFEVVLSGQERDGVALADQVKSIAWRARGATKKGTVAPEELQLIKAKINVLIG
BoNT-F LC inh: BoNT F light chain protease inhibition; inhibition, % at 10 µM; 360,000 tested, 0.22% active; Multiplex microsphere protease cleavage assay, flow cytometry; in the data active = inhibition above about 35%, passing the limit was not always enough; inconclusive = no clear call, values can overlap the other calls; note: plate controls were buffer without enzyme for full effect and enzyme alone for no effect
DUSP3 inh: DUSP3 (human) phosphatase inhibition; recombinant VHR phosphatase, pNPP absorbance; inhibition, % at 13.3 µM; 290,000 tested, 0.52% active; in the data active = inhibition above about 50%
Target sequence (P51452 whole entry, looked up): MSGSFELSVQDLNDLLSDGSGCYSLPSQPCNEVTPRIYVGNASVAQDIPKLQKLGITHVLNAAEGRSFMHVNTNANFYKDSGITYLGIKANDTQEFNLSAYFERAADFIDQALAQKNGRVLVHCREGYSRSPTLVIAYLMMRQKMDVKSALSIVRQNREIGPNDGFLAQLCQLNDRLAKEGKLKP
BoNT A protease: blocks Botulinum neurotoxin A light chain protease | 360,000 tested, 0.17% active | inhibition, % at 10 µM | multiplex microsphere protease substrate cleavage, flow cytometry; note: plate controls were buffer without enzyme for full effect and enzyme alone for no effect
Active calls of the source: *; ? = inconclusive; . = no result given. Cut-off read from the data, not from the text of the source, unless noted: active = inhibition above about 30%; inconclusive = no clear call, values can overlap the other calls; inactive = below that.

SMILES | Anthrax LF inh2 | Bead autofluor | MazF activator | BoNT-F LC inh | DUSP3 inh | BoNT A protease
CSCCC(NC(=O)c1ccc(Cl)cc1Cl)C(=O)N1CCCCCCC1 (centres undefined) | 6 | 4934 | -7 | 6 | . | 5
CCCn1nc(C(=O)Nc2cccc(C(=O)OC)c2)c2ccccc2c1=O | 5 | 4202 | 4 | 2 | 2 | 0
CC1CCN(CCC(=O)N2CCCc3c2c(=O)oc2ccc(O)cc32)CC1 | -12 | 10817 | 1 | -20 | 22 | -4
c1ccc(CCn2c(SCc3ccccc3)nnc2-c2ccncc2)cc1 | 3 | 2144 | -7 | 10 | -22 | 1
Cc1ccc(C(=O)NNC(=O)c2cc(OCC(F)(F)F)ccc2OCC(F)(F)F)cc1 | -2 | 21489* | -3 | -9 | 27 | ?
Cc1ccc2nc(-c3ccccc3)cc(C(=O)N3CCc4ccccc4C3)c2c1 | 2 | 23070* | -8 | 5 | 10 | ?
COc1cccc(-c2nn(-c3ccccc3)cc2C(=O)n2nnc3ccccc32)c1 | 0 | 8893 | 6 | 0 | 2 | 0
CCn1nc(C)c(/C=N/NC(=O)c2nc3nc(C)cc(C)n3n2)c1C | 34* | 3405 | 4 | ? | 9 | 3
COc1ccc(CCNC(=O)C2CCN(Cc3nc(-c4ccccc4C)oc3C)CC2)cc1OC | -7 | 22311* | 4 | -4 | 8 | -2
CCOC(=O)CSc1nc2cc(C(=O)NCc3ccco3)ccc2c(=O)n1C1CCCCC1 | -1 | 16581* | -18 | 0 | 6 | 0
CCc1sc(C(=O)NCCCN2CCCC2=O)cc1Br | 1 | 5624 | -3 | 12 | 5 | 2
O=C(NCC1CCCO1)c1ccc(NC(=O)c2cccc(Br)c2)cc1 (centres undefined) | -7 | 3925 | 8 | 6 | 2 | -2
COC(=O)CSc1nc2nc(-c3cccs3)cc(C(F)(F)F)c2c(=O)[nH]1 | 0 | 3577 | 1 | -2 | 26 | -3
N#Cc1c(N2CCOCC2)nc(N)c2c(N)nc3c(c12)CC(CCl)O3 (centres undefined) | -6 | 6750 | -17 | -22 | 17 | -2
COc1ccc(Nc2nnc(-c3ccc(N4CCOCC4)c([N+](=O)[O-])c3)c3ccccc23)cc1 | -4 | 22975* | 9 | -10 | 20 | -9
O=C(Cc1cccs1)Nc1ccc(S(=O)(=O)N2CCCCC2)cc1 | 6 | 4192 | 11 | ? | 6 | 0
CCCCCOC(=O)C1C2C=CC3(CN(c4ccccc4C)C(=O)C13)O2 (centres undefined) | 0 | 21724* | -5 | 2 | 7 | 1
COc1ccc(N2CC(NC(=O)NC(C)(C)C)CC2=O)cc1 (centres undefined) | 0 | 2625 | 5 | -1 | 12 | 0
Cc1ccc(C)c(-n2c(Cc3cc(=O)[nH]c(=O)[nH]3)nnc2SCC(=O)NCc2ccco2)c1 | -5 | 4137 | 1 | 20 | . | 0
COc1ccc(N2C(=O)[C@@H]3Cc4ccccc4CN3C2=O)cc1 | 2 | 3762 | -3 | -2 | 22 | 0
Cc1ccc(Oc2nn[nH]n2)cc1 | 0 | 11115 | 5 | 4 | 9 | 0
COc1ccccc1OCC(O)Cn1c(=N)n(Cc2ccccc2)c2ccccc21 (centres undefined) | -2 | 24188* | 17 | -1 | -5 | -1
CC(C(=O)O)N(C(=O)c1ccccc1)c1ccc(F)cc1 (centres undefined) | 0 | 3523 | -3 | -9 | 53* | 0
COc1ccc(C(C)=O)cc1COC(=O)c1ccc(N)c([N+](=O)[O-])c1 | 2 | 4054 | 10 | -1 | 18 | 0
O=C(Nc1nccs1)C1CCCN1S(=O)(=O)c1ccc(Cl)cc1 (centres undefined) | -1 | 11397 | -6 | -2 | 2 | 0
SMILES | Anthrax LF inh2 | Bead autofluor | MazF activator | BoNT-F LC inh | DUSP3 inh | BoNT A protease
CCOc1ccc(CNC(=O)CCCn2ccc3cc(S(=O)(=O)N4CCCC4)ccc32)cc1 | 1 | 5881 | 2 | -5 | 4 | -2
Cc1ccc(C)c(S(=O)(=O)N2CCN(C(=O)c3cnccn3)CC2)c1 | -3 | 23149* | 10 | 1 | 12 | 0
CCc1nccn1CCC(=O)N1CCCC(Nc2ccc(C(C)C)cc2)C1 (centres undefined) | . | . | 8 | . | 22 | .
Cc1cc(NCc2ccccn2)nc2ccccc12 | 1 | 5265 | 1 | -2 | -10 | -1
CCCCN(C(=O)Nc1ccc(Cl)cc1)C1CCN(C(C)=O)CC1 | 1 | 17864* | 4 | 7 | -1 | 5
Cc1cnc(C(=O)N2CCN(S(=O)(=O)c3ccc4ccccc4c3)CC2)cn1 | 0 | 20208* | 6 | 1 | -17 | 0
O=C(CSc1nc(C2CC2)nc2ccccc12)N1c2ccccc2Sc2ccccc21 | -1 | 22153* | -7 | 1 | 13 | 2
CCOC(=O)c1c(C)n(O)c2ccc(Cl)cc2c1=O | -1 | 16178* | -1 | 0 | 0 | 2
NNC(=O)c1oc2nc(-c3ccccc3)cc(-c3ccccc3)c2c1N | -7 | 16851* | 19 | 29 | -10 | -3
CNC(=O)C(C)NS(=O)(=O)c1ccc(F)cc1 (centres undefined) | -1 | 21451* | 7 | -5 | 21 | -4
Cc1cc(C)c(NC(=O)CN(C)C(=O)CNC(=O)c2cccs2)c(C)c1 | -8 | 3862 | -11 | -6 | . | 0
Cc1occc1C(=O)NCCCCc1ccccc1 | -1 | 5138 | 2 | -18 | 15 | -1
Cc1nnc2n1N=CC=C(c1ccccc1)S2 | 5 | 8594 | 2 | 7 | -8 | 1
Cc1occc1C(=O)NCCc1ccc(Cl)cc1 | -5 | 20471* | 3 | -2 | 7 | -2
Cc1c(C(=O)N2CCC(C)CC2)sc2ncn(CC(=O)N3CCC(C)CC3)c(=O)c12 | -1 | 5907 | -21 | -3 | 2 | 1
CC(C#N)On1c(SC(C)C#N)nc2ccccc2c1=O (centres undefined) | -4 | 25088* | 10 | -6 | -2 | -4
CC(=O)N1CCC2(CC1)C(C#N)=C(N)Oc1n[nH]c(CSc3ccc(C)cc3)c12 | -4 | 8122 | -3 | -5 | 12 | -1
COc1ccc(CC(=O)Nc2ccc(/C(C)=N/NC(=O)c3cccc([N+](=O)[O-])c3)cc2)cc1 | -3 | 3899 | 9 | -33 | 0 | -2
COc1ccc(CN(Cc2ccccn2)C(=O)CN2C(=O)C(C)Oc3ccccc32)cc1 (centres undefined) | -2 | 22997* | -1 | -2 | 19 | -1
CCN(CC(=O)Nc1ccc(NC(C)=O)cc1)C(=O)C(c1ccccc1)c1ccccc1 | -2 | 2557 | 2 | -4 | 51* | -1
CCOC(=O)c1ccc(NC(=O)CC2C(=O)N(c3ccccc3)C(=O)N2CCCOC)cc1 (centres undefined) | -4 | 19974* | 4 | -1 | -2 | 0
O=C(CCCN1C(=O)/C(=C/c2ccccc2)SC1=S)Nc1ccccc1O | -2 | 2017 | -13 | 2 | 3 | 0
Cc1cc(C)n(-c2nc3ccccc3nc2Nc2ccc3[nH]c(=O)[nH]c3c2)n1 | 1 | 9515 | 234* | 1 | -8 | -1
CN1CCN(c2ccccc2NC(=O)Cc2ccc(Cl)cc2)CC1 | 1 | 21557* | -15 | 2 | 8 | 5
